Reference: PubChem BioAssay
The source made the active and inactive calls.

Tests used:
[1] = small molecules captured by biotinylated probe aFSTL3 – biochemical, small-molecule microarray, fluorescence 635/667, stem cell growth factor project, primary screen (AID 1064); settings: higher = more signal;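 further: measures binding of the biotinylated anti-FSTL3 antibody to printed compounds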
[2] = binders from COS7 lysate, DM2A8 probe, primary screen, torsin A project, cell lysate, small-molecule microarray, fluorescence 635/667 (AID 1065); settings: higher = more signal, COS7 lysate expressing mutant human TOR1A
[3] = small molecules captured by biotinylated probe aFGF2 – biochemical, small-molecule microarray, fluorescence 635/667, stem cell growth factor project, primary screen (AID 1067); settings: higher = more signal;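 further: measures binding of biotinylated aFGF2 protein to printed compounds on slides; z-score merges feature fluorescence and signal-to-noise across triplicate slides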
[4] = small molecules captured by biotinylated probe aFGF10 – biochemical, small-molecule microarray, fluorescence 635/667, stem cell growth factor project, primary screen (AID 1071); settings: higher = more signal;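 further: score merges 667 nm spot intensity and signal to noise from triplicate slides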
[5] = target: Neurogenic locus notch homolog protein 2 (Homo sapiens) (UniProt Q04721); assay: small molecules binding Notch2 protein – biochemical, small-molecule microarray, 635 nm fluorescence, stem cell growth factors, primary screen (AID 1073); settings: higher = more signal
Neurogenic locus notch homolog protein 2 (Homo sapiens), sequence (Q04721 whole entry, looked up, canonical isoform): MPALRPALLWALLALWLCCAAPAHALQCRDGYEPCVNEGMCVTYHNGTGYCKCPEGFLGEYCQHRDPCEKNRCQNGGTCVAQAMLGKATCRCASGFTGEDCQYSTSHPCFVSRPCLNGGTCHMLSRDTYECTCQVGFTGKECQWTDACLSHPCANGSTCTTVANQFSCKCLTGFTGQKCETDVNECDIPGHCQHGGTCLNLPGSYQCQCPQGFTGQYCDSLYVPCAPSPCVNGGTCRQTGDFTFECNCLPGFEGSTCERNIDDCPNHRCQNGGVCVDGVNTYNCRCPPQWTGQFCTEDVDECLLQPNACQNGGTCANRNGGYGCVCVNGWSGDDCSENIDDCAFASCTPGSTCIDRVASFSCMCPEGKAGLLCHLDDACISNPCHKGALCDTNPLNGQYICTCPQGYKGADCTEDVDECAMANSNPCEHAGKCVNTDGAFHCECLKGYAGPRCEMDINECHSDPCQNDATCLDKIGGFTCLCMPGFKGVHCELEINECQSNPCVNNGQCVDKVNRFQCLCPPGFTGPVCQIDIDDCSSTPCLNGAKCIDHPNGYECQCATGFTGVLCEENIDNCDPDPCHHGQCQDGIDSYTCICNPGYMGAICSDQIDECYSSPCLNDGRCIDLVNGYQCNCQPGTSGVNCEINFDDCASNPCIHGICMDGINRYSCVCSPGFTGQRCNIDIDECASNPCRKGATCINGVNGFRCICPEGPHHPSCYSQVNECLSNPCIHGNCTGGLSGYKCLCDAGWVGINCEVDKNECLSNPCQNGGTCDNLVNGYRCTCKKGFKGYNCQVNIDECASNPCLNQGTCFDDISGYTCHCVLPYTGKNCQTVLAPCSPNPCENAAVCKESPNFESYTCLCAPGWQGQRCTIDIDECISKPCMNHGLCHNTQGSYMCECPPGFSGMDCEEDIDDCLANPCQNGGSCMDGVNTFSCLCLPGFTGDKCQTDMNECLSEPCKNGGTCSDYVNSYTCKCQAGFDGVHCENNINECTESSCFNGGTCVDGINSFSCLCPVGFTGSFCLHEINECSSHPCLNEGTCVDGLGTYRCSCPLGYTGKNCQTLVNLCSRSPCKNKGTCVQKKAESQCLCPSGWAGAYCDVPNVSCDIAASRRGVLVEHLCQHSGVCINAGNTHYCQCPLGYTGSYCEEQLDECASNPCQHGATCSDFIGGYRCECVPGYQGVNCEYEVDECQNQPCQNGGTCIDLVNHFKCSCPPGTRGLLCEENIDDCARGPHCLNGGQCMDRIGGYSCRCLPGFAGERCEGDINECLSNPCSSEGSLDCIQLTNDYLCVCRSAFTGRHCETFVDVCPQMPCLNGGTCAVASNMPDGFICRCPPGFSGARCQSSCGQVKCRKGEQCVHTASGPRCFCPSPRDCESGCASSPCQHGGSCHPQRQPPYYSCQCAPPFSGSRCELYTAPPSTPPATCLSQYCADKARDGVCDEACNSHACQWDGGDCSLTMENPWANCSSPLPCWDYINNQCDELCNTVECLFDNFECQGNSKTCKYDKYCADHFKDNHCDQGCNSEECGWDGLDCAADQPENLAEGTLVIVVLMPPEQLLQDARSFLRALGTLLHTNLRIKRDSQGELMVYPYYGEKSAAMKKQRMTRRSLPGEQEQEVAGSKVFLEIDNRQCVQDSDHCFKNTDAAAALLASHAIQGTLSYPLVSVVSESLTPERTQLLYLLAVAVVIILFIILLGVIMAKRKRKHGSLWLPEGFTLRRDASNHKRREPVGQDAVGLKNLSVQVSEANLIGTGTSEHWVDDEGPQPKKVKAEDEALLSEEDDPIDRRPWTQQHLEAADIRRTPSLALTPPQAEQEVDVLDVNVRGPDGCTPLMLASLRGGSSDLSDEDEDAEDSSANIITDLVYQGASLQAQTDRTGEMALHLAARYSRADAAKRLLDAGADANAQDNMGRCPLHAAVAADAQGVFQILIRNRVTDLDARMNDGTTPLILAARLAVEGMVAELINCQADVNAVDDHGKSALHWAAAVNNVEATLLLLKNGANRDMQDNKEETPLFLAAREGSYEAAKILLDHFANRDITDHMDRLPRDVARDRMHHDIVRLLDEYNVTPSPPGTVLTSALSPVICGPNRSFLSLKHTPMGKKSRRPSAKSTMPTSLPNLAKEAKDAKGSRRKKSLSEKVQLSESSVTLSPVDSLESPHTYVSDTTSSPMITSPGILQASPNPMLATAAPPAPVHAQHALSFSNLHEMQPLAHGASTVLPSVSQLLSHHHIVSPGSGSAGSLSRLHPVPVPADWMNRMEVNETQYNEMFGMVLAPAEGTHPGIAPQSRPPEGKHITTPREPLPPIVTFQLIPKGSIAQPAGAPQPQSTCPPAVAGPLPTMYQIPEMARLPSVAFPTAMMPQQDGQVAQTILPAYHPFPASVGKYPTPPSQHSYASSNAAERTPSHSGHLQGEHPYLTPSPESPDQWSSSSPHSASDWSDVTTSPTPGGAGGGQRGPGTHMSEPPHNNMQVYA

[6] = target: Pro-neuregulin-1, membrane-bound isoform (Homo sapiens) (UniProt Q02297); assay: small molecules binding neuregulin-1 protein – biochemical, small-molecule microarray, fluorescence 635/667, psychiatric disease protein project, primary screen (AID 1075); settings: NRG1 binding, 635 nm fluorescence, higher = more signal;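 further: score combines 667 nm spot fluorescence with signal to noise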
Pro-neuregulin-1, membrane-bound isoform (Homo sapiens), sequence (Q02297 whole entry, looked up, the tested form may be a part, canonical isoform): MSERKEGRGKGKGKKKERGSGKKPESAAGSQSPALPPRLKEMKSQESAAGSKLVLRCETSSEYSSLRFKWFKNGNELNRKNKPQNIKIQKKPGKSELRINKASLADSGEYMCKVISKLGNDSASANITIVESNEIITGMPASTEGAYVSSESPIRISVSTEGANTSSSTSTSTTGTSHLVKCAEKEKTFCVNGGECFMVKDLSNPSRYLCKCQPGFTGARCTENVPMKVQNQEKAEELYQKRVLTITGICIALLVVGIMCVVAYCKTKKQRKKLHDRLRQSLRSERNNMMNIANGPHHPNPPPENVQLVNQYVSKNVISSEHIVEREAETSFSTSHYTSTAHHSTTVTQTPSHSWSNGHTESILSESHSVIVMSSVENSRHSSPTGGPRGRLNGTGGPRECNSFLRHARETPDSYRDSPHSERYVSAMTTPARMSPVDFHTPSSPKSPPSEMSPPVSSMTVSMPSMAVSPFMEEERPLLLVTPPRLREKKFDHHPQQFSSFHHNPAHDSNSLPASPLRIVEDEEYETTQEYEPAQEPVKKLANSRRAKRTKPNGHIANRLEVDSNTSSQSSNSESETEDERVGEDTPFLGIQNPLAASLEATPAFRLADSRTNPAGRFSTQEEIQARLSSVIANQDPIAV

[7] = tested on: Neuregulin-1 EGF-like domain; assay: small molecules binding NRG1 EGF domain – biochemical, small-molecule microarray, 635 nm fluorescence, primary screen (AID 1081); settings: higher = more signal;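 further: binding of the protein to compounds printed on small-molecule microarray slides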
[8] = FRG1 expression reporter modulators in myotubes – cell-based, C2C12 myotubes, firefly/Renilla luciferase, luminescence, FRG1 inhibition for FSHD, primary screen (AID 1084); settings: FRG1 promoter luciferase, higher = more signal, called active from +8 up or from −8 down
[9] = small molecules captured by biotinylated probe aFST – biochemical, small-molecule microarray, fluorescence 635/667, stem cell growth factor project, primary screen (AID 1086); settings: higher = more signal;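 further: score merges 667 nm fluorescence with signal-to-noise of each printed compound spot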
[10] = binders of probe aHhip on microarray, primary screen, stem cell growth factor project, biochemical, small-molecule microarray, fluorescence 635/667 (AID 1087); settings: higher = more signal;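 further: score merges spot fluorescence at 667nm with spot signal to noise ratio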
[11] = tested on: PRMT1 (protein arginine N-methyltransferase 1); assay: small molecules binding arginine methyltransferase PRMT1 – biochemical, small-molecule microarray, 635 nm fluorescence, primary screen (AID 1088); settings: higher = more signal;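 further: binding of Prmt1 protein to compounds spotted on small-molecule microarray slides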
[12] = growth effects on S. cerevisiae YJM789 – YJM789 clinical isolate, OD600, 24 h, basal, primary screen (AID 1089); settings: higher = more signal, called active from +8 up or from −8 down;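 further: growth of clinical yeast isolate S. cerevisiae YJM 789 seeded 1000 cells per well; test concentration not given here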
[13] = S. pombe growth modifiers, basal conditions – strain 972, OD600, 24 h, no modulator, primary screen (AID 1090);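 further: basal condition with compound alone and no growth modifier present; test concentration not given here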; settings: S. pombe 972 growth, higher = more signal, called active from +8 up or from −8 down
[14] = budding yeast growth modifiers under rapamycin – strain BY4716, OD600, 96 h, primary screen (AID 1091); further: test concentration not given here; settings: S. cerevisiae BY4716 + rapamycin, higher = more signal, called active from +8 up or from −8 down
[15] = target: Torsin-1A-interacting protein 2 (Homo sapiens) (UniProt Q8NFQ8); assay: small molecules binding lysate-expressed LULL1 – cell lysate, human LULL1 lysate, 635/667 nm fluorescence, primary screen (AID 1092); settings: small-molecule microarray, hLULL1 lysate binding, 635 nm fluorescence; higher = more signal;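 further: probe is lysate of COS7 cells overexpressing human LULL1; score merges per-feature 667 nm fluorescence with signal-to-noise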
Torsin-1A-interacting protein 2 (Homo sapiens), sequence (Q8NFQ8 whole entry, looked up): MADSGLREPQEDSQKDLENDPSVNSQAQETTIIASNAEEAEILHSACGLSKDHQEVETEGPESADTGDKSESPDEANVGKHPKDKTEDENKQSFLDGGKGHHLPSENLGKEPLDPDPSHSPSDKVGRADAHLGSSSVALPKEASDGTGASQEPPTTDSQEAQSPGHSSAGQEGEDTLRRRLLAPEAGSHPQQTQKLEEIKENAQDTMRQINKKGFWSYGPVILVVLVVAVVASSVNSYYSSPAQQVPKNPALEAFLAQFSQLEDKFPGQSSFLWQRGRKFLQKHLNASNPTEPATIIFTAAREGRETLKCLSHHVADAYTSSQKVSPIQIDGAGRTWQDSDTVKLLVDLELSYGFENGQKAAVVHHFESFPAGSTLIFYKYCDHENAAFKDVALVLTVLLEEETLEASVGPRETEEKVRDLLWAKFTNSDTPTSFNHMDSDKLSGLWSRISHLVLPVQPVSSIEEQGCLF

[16] = optical density change of DRC41 E. coli – strain DRC41, OD650, 24 h, E. coli filamentation project, primary screen (AID 1093);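 further: MC1000 strain lacking acrAB efflux and sulA so SOS filamentation is blocked; test concentration not given here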; settings: E. coli DRC41 growth, higher = more signal, called active from +8 up or from −8 down
[17] = probe aLefty2 binding to arrayed compounds – biochemical, biotinylated probe, 635/667 nm fluorescence, primary screen (AID 1094); settings: small-molecule microarray, higher = more signal;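 further: score merges spot fluorescence near 667 nm with spot signal-to-noise ratio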
[18] = tested on: Noggin (protein binding on small-molecule microarray); assay: small molecules binding Noggin protein – biochemical, 635/667 nm fluorescence, primary screen (AID 1095); settings: 635 nm fluorescence, higher = more signal;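 further: score merges 667 nm feature fluorescence with signal to noise over triplicate slides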
[19] = target: Neurogenic locus notch homolog protein 3 (Homo sapiens) (UniProt Q9UM47); assay: small molecules binding NOTCH3 protein – biochemical, 635/667 nm fluorescence, primary screen (AID 1096); settings: small-molecule microarray, 635 nm fluorescence, higher = more signal
[20] = probe aEGFR binding to arrayed compounds – biochemical, biotinylated probe, 635/667 nm fluorescence, primary screen (AID 1097); settings: small-molecule microarray, higher = more signal;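 further: probe is a biotinylated anti-EGFR antibody binding compounds printed on slides; score combines fluorescence near 667 nm and signal to noise of each spot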

Row | SMILES | composite z-score [1] | composite z-score [2] | composite z-score [3] | composite z-score [4] | composite z-score [5] | composite z-score [6] | composite z-score [7] | z-score [8] | composite z-score [9] | composite z-score [10] | composite z-score [11] | z-score [12] | z-score [13] | z-score [14] | composite z-score [15] | z-score [16] | composite z-score [17] | composite z-score [18] | composite z-score [19] | composite z-score [20]
1 | CC1=C2[C@@H](CCc3ccccc3)OB(O)C[C@@H]2n2c(=O)n(-c3ccccc3)c(=O)n2C1 | -0.388 | -0.214 | -0.132 | 0.203 | 0.889 | 0.537 | 1.04 | -2.85 (inactive) | 0.156 | -0.34 | 1.02 | -0.237 (inactive) | -1.51 (inactive) | -0.535 (inactive) | 0.902 | -0.296 (inactive) | -0.179 | 0.416 | 0.666 | -0.111
2 | COC(=O)[C@@]1(Cc2ccccc2)N=C(c2ccc(OCCCO)cc2)O[C@H]1c1ccccc1N=[N+]=[N-] | 0.454 | 2.86 | -0.0667 | 0.123 | 0.784 | 0.657 | 1.33 | 3.69 (inactive) | 0.0183 | -0.201 | 1.49 | 0.288 (inactive) | -2.2 (inactive) | 5.8 (inactive) | 1.35 | 0.319 (inactive) | 0.0484 | 0.884 | 0.802 | -0.0953
3 | CCCC[C@@H]1C[C@H]1[C@@H](NC(=O)c1ccc(-c2ccccc2)cc1)c1ccc(-c2ccccc2)cc1 | -0.129 | 0.0257 | 0.702 | 0.711 | 0.286 | 0.0352 | 0.217 | -1.11 (inactive) | 0.0469 | 0.107 | 0.407 | -0.38 (inactive) | -6.62 (inactive) | -2.47 (inactive) | 0.983 | -1.08 (inactive) | -0.0986 | 0.677 | 1 | -0.109
4 | CCOC(=O)C[C@H]1[C@H](OC(=O)Cc2ccc3c(c2)OCO3)[C@@H](NC(=O)c2ccc(-c3ccccc3)cc2)c2cc(OCCCO)ccc2N1C(=O)c1ccccc1 | -0.386 | -0.0093 | -0.0144 | 0.585 | 0.537 | 0.371 | 0.797 | -3.42 (inactive) | 0.239 | -0.374 | 0.869 | 0.22 (inactive) | -0.661 (inactive) | 0.712 (inactive) | 1.81 | 1.96 (inactive) | -0.137 | 0.267 | 0.643 | 0.0027
5 | COC(=O)[C@@]1(Cc2ccccc2)[C@H]2c3cc(C(=O)N4CCCC4)n(C)c3C[C@H]2CN1C(=O)c1ccccc1 | 0.483 | -0.207 | 0.107 | -0.0646 | 1.67 | 1.51 | 1.25 | 0.121 (inactive) | 0.882 | 1.72 | 0.0683 | 0.29 (inactive) | 0.68 (inactive) | 0.0928 (inactive) | 3.35 | 0.391 (inactive) | 0.0165 | 0.0182 | 0.732 | 0.287
6 | CS(=O)(=O)CCOC(=O)C1=CC(c2ccc(CO)cc2)=CC(C2CC2)N(Cc2cc3c(cc2Br)OCO3)C=C1C(=O)OCCS(C)(=O)=O (stereo not given) | -0.232 | 0.28 | -0.0266 | 0.959 | 1.13 | 1.78 | 1.27 | -2.1 (inactive) | 0.566 | 0.245 | 1.47 | -0.938 (inactive) | -6.09 (inactive) | -0.247 (inactive) | 2.83 | 0.514 (inactive) | 0.17 | 0.782 | 0.929 | 0.0796
7 | COC(=O)[C@@]1(Cc2ccccc2)[C@H]2c3cc(C(=O)N(C)C)n(Cc4cc(C)n(C)n4)c3C[C@H]2CN1C(=O)c1ccccc1 | 0.512 | 0.403 | -0.221 | -0.0117 | 1.69 | 1.51 | 1.27 | 0.0005 (inactive) | 1.51 | 0.628 | 0.0423 | -0.571 (inactive) | -0.528 (inactive) | -0.649 (inactive) | 3.96 | -0.564 (inactive) | 0.0382 | -0.127 | 0.809 | 0.238
8 | [N-]=[N+]=Nc1ccccc1[C@@H]1OC(c2ccc(OCCCO)cc2)=N[C@]1(CCS(=O)(=O)c1ccccc1)C(=O)N1CCOCC1 | 0.712 | 0.274 | 0.269 | 1.09 | 1.62 | 1.95 | 1.24 | -0.246 (inactive) | 1.89 | -0.123 | 1.55 | 1.32 (inactive) | 1.91 (inactive) | 1.72 (inactive) | 3.59 | 0.376 (inactive) | 0.515 | 0.417 | 1.06 | 0.65
9 | O=C1O[C@H](c2ccccc2)[C@H](c2ccccc2)N2[C@H]1[C@@H](C(=O)NC[C@H](O)c1ccccc1)[C@]1(C(=O)Nc3ccc(C#CCCO)cc31)[C@H]2c1ccc(O)cc1 | 0.326 | -0.543 | -0.103 | -0.465 | -0.42 | 0.0538 | -0.51 | 0.08 (inactive) | -0.445 | 0.245 | -0.0718 | -0.383 (inactive) | -0.0869 (inactive) | 0.105 (inactive) | -0.217 | 0.092 (inactive) | 0.0249 | -0.984 | -0.415 | -0.194
10 | COC(=O)[C@@]1(Cc2ccc(F)cc2)[C@H]2c3cc(C(=O)N4CCCC4)n(Cc4cccc5ccccc45)c3C[C@H]2CN1C(=O)c1ccccc1 | 0.242 | 0.312 | 0.148 | 0.62 | 1.57 | 2.16 | 1.35 | 0.272 (inactive) | 0.558 | 0.762 | 0.187 | 0.0247 (inactive) | 0.702 (inactive) | 0.307 (inactive) | 3.85 | -1.48 (inactive) | 0.698 | -0.275 | 0.941 | 0.245
